Test results as given in PubChem BioAssay (NCI).
“And” between values parts separate entries of the source, which are not always exact repeats. Equal values may be shown once. About 79,000 compounds went through this panel and 15% of them were active in at least one assay; those are over-represented in the sample as a whole. Values without a mark were called inactive. The source made the active and inactive calls. No stated cut-off is given here; in the data, active means growth inhibition above about 70%; inactive means the rest.

Assay: NCI Yeast Anticancer Drug Screen. Data for the mec2-1 strain (AID 157)
Conditions: S. cerevisiae mec2-1 strain, hits give high values
Experimental: Growth inhibition of yeast strains with defined genetic alterations is measured as a screen for potential anti-cancer activity. Selected strains with alterations in DNA damage repair or cell cycle control were exposed to compounds and growth inhibition was measured relative to vehicle treated controls. The strain used in this assay is mec2-1

[1] = at 5.0 µM (retest, dose inferred, filed as 0.5)
[2] = at 50.0 µM (retest, dose inferred, filed as 5.0)

Row | Structure (SMILES) | growth inhibition [1] | growth inhibition [2] | growth inhibition (at 50.0 µM)
1 | Cc1ccccc1NC(=O)Cc1csc2[n+]1C(=O)/C(=C/c1ccc([N+](=O)[O-])cc1)S2 | 29% | 33% | -6.7%
2 | N#C/C(=N\Nc1ccc(Cl)cc1)C(=O)C1CC1 | 41% | 46% | 77.5% (active)
3 | CC(C)(C)N/N=C(/Cc1nc2c3c(ccc2[nH]c1=O)C(=O)c1ccccc1C3=O)C(=O)NC1=C(Cl)C(=O)c2ccccc2C1=O | 0% | 62% | 46.6%
4 | Cc1cc(C)c([I+]c2c(C)cc(C)cc2C)c(C)c1 | 20% | 97% (active) | 73.4% (active)
5 | CN(Cc1ccccc1)c1ccc(SC#N)cc1 | -4% | 61% | 87.5% (active)
6 | O=[N+]([O-])/C(=C/c1ccccc1)c1ccccc1 | 100% (active) | 99% (active) | 99.7% (active)
7 | O=C1C=CC(=O)N1c1cccc2c1CCCC2 | 100% (active) | 100% (active) | 93.8% (active)
8 | CNc1ncnc2nc(C)[nH]c12 | -3% | 3% | –
9 | OCCNC(c1ccc(Cl)cc1)C(O)c1ccc(Cl)cc1 (stereo not given) | -3% | 13% | –
10 | c1ccc(-c2nc(N=C3N=c4ccccc4=N3)[nH]c2-c2ccccn2)nc1 | 54% | 97% (active) | 77.8% (active)
11 | C[C@@H]1CCC([C@@H](C)[C@H]2CC[C@H]3[C@@H]4CC[C@H]5C[C@@H](O)CC[C@]5(C)[C@H]4CC[C@]23C)=NC1 | 60% | 98% (active) | 89% (active)
12 | CCCCCCN(CCCCCC)CCCCCCCCCCCO | 7% | 98% (active) | –
13 | S=C(S)OCN1CCOCC1 | 59% | 23% | 98.2% (active)
14 | COc1ccc(C(O)c2nccn2C)c(OC)c1 (stereo not given) | – | – | -3.55% and -10.8%
15 | O=C(CC(=O)c1ccc(Cl)cc1)Cc1ccc2ccccc2n1 | – | – | 29.4% and 38.6%
16 | CC1(C)Nc2ccccc2C(c2ccccc2)=NC1=O | – | – | -17.1% and -15.2%
17 | O=C1CCOC2=C1COC2=O | – | – | -6.05% and 17.6%
